Results taken from PubChem BioAssay (NCI).
The panel holds about 83,000 compounds, 20% with a hit somewhere; the sample as a whole holds those more often.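 Cells were grown in 96-well plates and exposed to the test compound at a single concentration for 48 hours; results are reported as percent growth, with values below 10 considered active.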 A number with no mark means an inactive call. Active and inactive are the calls of the source.

Key:
Assay in all cases: NCI-60 one-dose screen, 48 h (100 = growth as untreated, 0 = no growth, -100 = all killed)
Settings in all cases: 10 µM unless noted
NCI-H23 lung = test system: NCI-H23 lung
NCI-H226 lung = test system: NCI-H226 lung
NCI-H322M lung = test system: NCI-H322M lung
HOP-62 NSCLC = test system: HOP-62 NSCLC
NCI-H460 lung = test system: NCI-H460 lung
HOP-92 NSCLC = test system: HOP-92 NSCLC
NCI-H522 lung = test system: NCI-H522 lung
A549/ATCC NSCLC = test system: A549/ATCC NSCLC
786-0 renal = test system: 786-0 renal
COLO 205 colon = test system: COLO 205 colon
DU-145 prostate = test system: DU-145 prostate
K-562 leukemia = test system: K-562 leukemia
MALME-3M melanoma = test system: MALME-3M melanoma
MDA-MB-231 breast = test system: MDA-MB-231 breast
RXF 393 renal = test system: RXF 393 renal
SF-268 CNS = test system: SF-268 CNS
SF-295 CNS = test system: SF-295 CNS
SF-539 CNS = test system: SF-539 CNS
UACC-257 melanoma = test system: UACC-257 melanoma
M14 melanoma = test system: M14 melanoma

| SMILES | growth (NCI-H23 lung) | growth (NCI-H226 lung) | growth (NCI-H322M lung) | growth (HOP-62 NSCLC) | growth (NCI-H460 lung) | growth (HOP-92 NSCLC) | growth (NCI-H522 lung) | growth (A549/ATCC NSCLC) | growth (786-0 renal) | growth (COLO 205 colon) | growth (DU-145 prostate) [%] | growth (K-562 leukemia) | growth (MALME-3M melanoma) | growth (MDA-MB-231 breast) | growth (RXF 393 renal) | growth (SF-268 CNS) | growth (SF-295 CNS) | growth (SF-539 CNS) | growth (UACC-257 melanoma) | growth (M14 melanoma) |
| --- | --- | --- | --- | --- | --- | --- | --- | --- | --- | --- | --- | --- | --- | --- | --- | --- | --- | --- | --- | --- |
| COc1ccc(-n2nc(C)c3c(Oc4ccc(NC(=O)Nc5c(Cl)cccc5Cl)cc4)ncnc32)cc1 | 98.3% | 107% | 96.8% | 97.7% | 101% | 98% | 93.6% | 103% | 110% | 99% | 105 | 104% | 99.4% | 101% | 107% | 93.6% | 100% | 96.7% | 102% | 110% |
| O=C1NC(=O)C(c2ccc(Cl)cc2Cl)N1 (stereo not given) | 100% | 103% | 100% | 111% | 95.2% | 107% | 93.8% | 101% | 110% | 125% | 112 | 102% | 106% | 101% | 117% | 106% | 110% | 115% | 112% | 106% |
| N#CCCN=Nc1c(O)[nH]c2ccc(F)cc12 | 96.3% | 96.1% | 103% | 98.6% | 101% | 101% | 85% | 111% | 94.1% | 118% | 106 | 119% | 99.2% | 102% | 103% | 96.5% | 101% | 105% | 118% | 98% |
| COc1cc(/C=C/c2cc(/C=C/c3ccc(O)c(OC)c3)n(-c3c(C)cccc3C)c(=O)n2)ccc1O | 2.99% (active) | 4.63% (active) | 15.9% | -2.09% (active) | 7.91% (active) | -3.15% (active) | -10.2% (active) | 2.96% (active) | 12.6% | -40.9% (active) | 12.7 | 5.52% (active) | -14% (active) | 23.1% | -32.1% (active) | 8.69% (active) | 8.43% (active) | -23.5% (active) | -6.5% (active) | 8.07% (active) |
| Cc1ccc2c(C(C[N+](=O)[O-])c3ccccc3F)c(-c3ccccc3)[nH]c2c1 (stereo not given) | 56.9% | 58.6% | 68.5% | 36.2% | 20.9% | 45.8% | -17.2% (active) | 35.2% | 56.7% | 32.3% | 66.2 | 11.8% | 46.1% | 61.4% | 63.6% | 46.7% | 17.6% | 52.3% | 46.9% | 26.2% |
| O=CNc1ccc2c(c1)Cc1cccc(NC=O)c1-2 | 95.6% | 83.6% | 106% | 100% | 95.8% | 97.7% | 82.2% | 85.6% | 104% | 99.9% | 106 | 104% | 106% | 83.5% | 103% | 94.2% | 111% | 101% | 93.4% | 91.2% |
| O=S(=O)(Nc1ccc(Cl)c(F)c1)c1ccc(-c2cnc(C3CC3)o2)cc1 | 25.2% | 58.6% | 39.7% | 32.5% | 13.5% | 42% | -15.8% (active) | 30.1% | 42.6% | 1.76% (active) | 16.6 | 12.3% | 35.3% | 37.8% | -7.66% (active) | 52.1% | 10.3% | -15.5% (active) | 52.9% | 19.5% |
| CC1=C/C(=C(\c2ccc(N(C)C)cc2)c2ccc([N+](C)(C)C)cc2)C=CC1=[N+](C)C | 80.4% | 88.4% | 104% | 37% | 74.9% | 56.5% | 97.2% | 29.2% | 94.7% | 66% | 51.5 | 37.5% | 120% | 93.9% | 76.6% | 92% | 48.4% | 78.6% | 99.8% | 77.5% |
| Cc1cc(C)c2nc3nc(C)cc(C)c3c(N)c2c1 | 47.6% | 23.2% | 40.9% | 33.8% | -2.37% (active) | -1.87% (active) | 39% | 19.9% | 28.4% | 16.2% | 15.5 | 10% (active) | 24% | 30.2% | 42.5% | 19.7% | 29.6% | 14.1% | 40.2% | 34.1% |
| COc1ccc(-n2nc(C)c3c(Nc4ccc(NC(=O)Nc5cccc(C(F)(F)F)c5)cc4)ncnc32)cc1 | 9.95% (active) | 34.1% | 5.43% (active) | -37.9% (active) | 1.6% (active) | -26.4% (active) | 4.21% (active) | -19.2% (active) | -47.4% (active) | -39.2% (active) | 18.2 | 4.37% (active) | -10.9% (active) | -18.7% (active) | -36% (active) | 22.8% | -44.1% (active) | 2.75% (active) | -1.66% (active) | -0.151% (active) |
| Cc1ccccc1COc1ccc(-c2onc(C)c2-c2ccc(Cl)cc2)cc1 | 73.8% | 57.2% | 97.6% | 51.6% | 54.7% | 72.6% | 25.5% | 49.3% | 75.5% | 71% | 77.4 | 14.4% | 59.8% | 90.8% | 70.2% | 75.6% | 49.4% | 63.5% | 70.9% | 32.2% |
| O=C(O)COc1ccc(Cl)cc1C1CCCCC1 | 102% | 92.8% | 101% | 106% | 96.3% | 111% | 99% | 93.2% | 106% | 119% | 110 | 91.8% | 104% | 98.5% | 102% | 102% | 109% | 107% | 114% | 102% |
| Fc1ccc2[nH]cc(SSc3c[nH]c4ccc(F)cc34)c2c1 | 45.9% | 52% | 89.7% | 31.7% | 30.5% | -27.9% (active) | 0.948% (active) | 19.3% | 60.8% | 40.9% | 90.4 | 23.2% | 83.6% | 42.7% | 14.4% | 17.7% | -17.2% (active) | 36.8% | 78.7% | 53.2% |
| CCN(CC)c1ccc(-c2cc(-c3cc(OC)c(OC)c(OC)c3)nc(N3CCOCC3)c2C#N)cc1 | 56.2% | 8.07% (active) | 52.9% | -40.5% (active) | -1.44% (active) | -1.28% (active) | -15.6% (active) | 21.5% | 0.298% (active) | 5.62% (active) | 38.8 | 1.69% (active) | -12.6% (active) | -10.9% (active) | -9.31% (active) | 39.6% | -54.6% (active) | 35.6% | -23.5% (active) | -53.9% (active) |
| COc1ccc2nc(NC(=O)CSc3nnc4n3S(=O)(=O)c3ccccc3N4c3ccccc3)sc2c1 | 87.4% | 101% | 91.2% | 94.7% | 104% | 46.6% | 64.5% | 44.8% | 101% | 96.1% | 99.3 | 113% | 89.7% | 77.7% | 23% | 71.9% | 73.2% | 94.3% | 103% | 100% |
